Results on 18 compounds are retold here after the supplement of paper PMC6089552.

In the test the test system is A673/TR/shEF. Briefly: cell viability (LOESS-normalised, relative to median of negative controls) (log2 ratio); higher = more viable cells (less compound effect), active = hit call of the paper (over 3 MAD below the median). The conditions noted are these: treatment time: 72 h. In short, it runs like this: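 Viability of A673/TR/shEF Ewing sarcoma cells was determined by CellTiter-Glo luminescence. The cells, at 1,500 per well in 384-well plates, were grown with or without doxycycline from 24 h before compound addition to switch on EWS-FLI1 shRNA knockdown, then exposed for three days to library compounds at two or more concentrations or to DMSO controls. Signals were LOESS-corrected plate by plate, normalised to the negative-control median and log2-transformed.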

The mark [1] stands for this setting: 0.25 µM, library screen: screen2, EWS-FLI1 expression: high (no doxycycline).
Where [2] appears, read: 0.25 µM, library screen: screen2, EWS-FLI1 expression: low (doxycycline-induced shRNA knockdown).
Where [3] appears, read: 2.5 µM, library screen: screen2, EWS-FLI1 expression: high (no doxycycline).
Setting [4] is: 2.5 µM, library screen: screen2, EWS-FLI1 expression: low (doxycycline-induced shRNA knockdown).
Where [5] appears, read: 0.25 µM, library screen: screen1, EWS-FLI1 expression: high (no doxycycline).
Setting [6] is: 0.25 µM, library screen: screen1, EWS-FLI1 expression: low (doxycycline-induced shRNA knockdown).
Setting [7] is: 2.5 µM, library screen: screen1, EWS-FLI1 expression: high (no doxycycline).
[8] abbreviates: 2.5 µM, library screen: screen1, EWS-FLI1 expression: low (doxycycline-induced shRNA knockdown).
Setting [9] is: 0.103 µM, library screen: screen3, EWS-FLI1 expression: high (no doxycycline).
Where [10] appears, read: 0.103 µM, library screen: screen3, EWS-FLI1 expression: low (doxycycline-induced shRNA knockdown).
Setting [11] is: 0.308 µM, library screen: screen3, EWS-FLI1 expression: high (no doxycycline).
Setting [12] is: 0.308 µM, library screen: screen3, EWS-FLI1 expression: low (doxycycline-induced shRNA knockdown).
Where [13] appears, read: 0.926 µM, library screen: screen3, EWS-FLI1 expression: high (no doxycycline).
The mark [14] stands for this setting: 0.926 µM, library screen: screen3, EWS-FLI1 expression: low (doxycycline-induced shRNA knockdown).
The mark [15] stands for this setting: 2.8 µM, library screen: screen3, EWS-FLI1 expression: high (no doxycycline).
Setting [16] is: 2.8 µM, library screen: screen3, EWS-FLI1 expression: low (doxycycline-induced shRNA knockdown).
[17] abbreviates: 8.3 µM, library screen: screen3, EWS-FLI1 expression: high (no doxycycline).
Where [18] appears, read: 8.3 µM, library screen: screen3, EWS-FLI1 expression: low (doxycycline-induced shRNA knockdown).
Setting [19] is: 25 µM, library screen: screen3, EWS-FLI1 expression: high (no doxycycline).
[20] abbreviates: 25 µM, library screen: screen3, EWS-FLI1 expression: low (doxycycline-induced shRNA knockdown).

About 300 (9.4%) of roughly 3,200 compounds showed activity. What follows is part of a selection rich in actives, with near analogues and random picks from the rest. A number with no mark means an inactive call.

On to `Nc1ncnc2c1ncn2C1OC2COP(O)(=S)OC2C1O` (centres undefined), for which the “cell viability (log2)” value is 0.0926 under setting [1], 0.132 under setting [2], 0.0861 under setting [3] and 0.0676 under setting [4].
The corresponding values for `C[N+]1(C)CCc2cc3c(cc2[C@H]1[C@@H]1OC(=O)c2c1ccc1c2OCO1)OCO3` are 0.123, 0.0886, 0.123 and 0.104.
Consider `COC[C@]12CN(C=O)[C@H]3C4[C@H](OC)[C@H]1C3([C@@H](OC)C[C@H]2O)[C@@H]1C[C@@]2(O)[C@H](OC(=O)c3ccccc3)[C@@H]1[C@]4(OC(C)=O)[C@@H](O)[C@@H]2OC`, for which the “cell viability (log2)” value is, setting by setting: under setting [5], 0.0391; under setting [6], 0.0831; under setting [7], 0.0466; under setting [8], 0.114.
`C#CCOC(=O)C1=CCCN(C)C1`: the “cell viability (log2)” value by setting is: under setting [1], 0.0844; under setting [2], 0.129; under setting [3], 0.0951; under setting [4], 0.11.
As for `CC(C)[C@H]1CN[C@H](C(=O)O)[C@H]1CC(=O)O`, the “cell viability (log2)” value is 0.0705 under setting [1], 0.0959 under setting [2], 0.0874 under setting [3] and 0.0543 under setting [4].
`CC(=O)Oc1ccc(C=Cc2cc(OC(C)=O)cc(OC(C)=O)c2)cc1`: the “cell viability (log2)” value under setting [5] was 0.101, the “cell viability (log2)” value under setting [6] was 0.0764, the “cell viability (log2)” value under setting [7] was 0.00309 and the “cell viability (log2)” value under setting [8] is 0.228.
As to `O.O=C1OC2(c3cc(Br)c([O-])cc3Oc3c2cc(Br)c([O-])[c]3[Hg])c2ccccc21.[Na+].[Na+]` (centres undefined), the “cell viability (log2)” value is, setting by setting: under setting [5], 0.113; under setting [6], 0.0666; under setting [7], 0.139; under setting [8], 0.132.
For the compound `CN[C@@H](Cc1c[nH]c2ccccc12)C(=O)O`, the “cell viability (log2)” value runs as follows: under setting [5], 0.064; under setting [6], 0.0774; under setting [7], 0.156; under setting [8], 0.0411.
Take `CN1C2CCC1CC(OC(=O)C(CO)c1ccccc1)C2` (centres undefined): the “cell viability (log2)” value under setting [1] is 0.252, the “cell viability (log2)” value under setting [2] is 0.166, the “cell viability (log2)” value under setting [3] is 0.123 and the “cell viability (log2)” value under setting [4] is 0.223.
`C[C@]12CC[C@H]3[C@@H](CCC4=CC(=O)CC[C@@]43C)[C@@H]1CC[C@@H]2OC(=O)CCC1CCCC1`: the “cell viability (log2)” value was -0.000785 under setting [9]; 0.011 under setting [10]; 0.0351 under setting [11]; 0.0268 under setting [12]; 0.0442 under setting [13]; 0.0219 under setting [14]. Besides, the “cell viability (log2)” value under setting [15] was 0.0558; the “cell viability (log2)” value under setting [16] was 0.00975; the “cell viability (log2)” value under setting [17] is 0.0577; the “cell viability (log2)” value under setting [18] is 0.0516; the “cell viability (log2)” value under setting [19] is 0.0518; the “cell viability (log2)” value under setting [20] was 0.0747.
Consider `CC(N)Cc1ccc(O)cc1` (centres undefined), for which the “cell viability (log2)” value under setting [5] was 0.0594, the “cell viability (log2)” value under setting [6] is 0.0957, the “cell viability (log2)” value under setting [7] is 0.092 and the “cell viability (log2)” value under setting [8] was 0.0198.
Take `COC[C@H]1OC(=O)c2coc3c2[C@@]1(C)C1=C(C3=O)[C@@H]2CCC(=O)[C@@]2(C)C[C@H]1OC(C)=O`: the “cell viability (log2)” value runs as follows: (0.025 µM, library screen: screen1, EWS-FLI1 expression: high (no doxycycline)) 0.254; (0.025 µM, library screen: screen1, EWS-FLI1 expression: low (doxycycline-induced shRNA knockdown)) 0.0235; under setting [5], 0.137; under setting [6], -0.0412; under setting [1], 0.179; under setting [2], 0.0105. Besides, the “cell viability (log2)” value is, setting by setting: under setting [7], -0.356 (active); under setting [8], -0.0837; under setting [3], -0.0237; under setting [4], 0.0148; (25 µM, library screen: screen1, EWS-FLI1 expression: high (no doxycycline)) -0.711 (active); (25 µM, library screen: screen1, EWS-FLI1 expression: low (doxycycline-induced shRNA knockdown)) -0.309 (active).
As for `CCCN1CCC[C@@H](c2cccc(C#N)c2)C1`, the “cell viability (log2)” value reads like this: under setting [1], 0.21; under setting [2], 0.0529; under setting [3], 0.222; under setting [4], 0.141.
`CC1(C)C2C[C@@H](O)[C@]3(C)C(CC[C@@]4(C)[C@H](c5ccoc5)CC5OC543)[C@@]2(C)[C@@H](O)C[C@H]1O` (some centres undefined): the “cell viability (log2)” value is 0.0938 under setting [5], 0.113 under setting [6], 0.107 under setting [7] and 0.116 under setting [8].
In the case of `CCCN(CCC)c1c([N+](=O)[O-])cc(C(F)(F)F)cc1[N+](=O)[O-]`, the “cell viability (log2)” value reads like this: under setting [5], -0.0384; under setting [6], 0.0507; under setting [7], 0.104; under setting [8], 0.107.
On to `CCOC(=O)NC1=C(N2CC2)C(=O)C(NC(=O)OCC)=C(N2CC2)C1=O`, for which the “cell viability (log2)” value is -0.0137 (0.025 µM, library screen: screen2, EWS-FLI1 expression: high (no doxycycline)); -0.0126 (0.025 µM, library screen: screen2, EWS-FLI1 expression: low (doxycycline-induced shRNA knockdown)); 0.102 under setting [5]; 0.0213 under setting [6]; 0.153 under setting [1]; -0.00616 under setting [2]. Also, the “cell viability (log2)” value is 0.0672 under setting [7]; 0.107 under setting [8]; -0.0475 under setting [3]; 0.0995 under setting [4]; -3.5 (active) (25 µM, library screen: screen2, EWS-FLI1 expression: high (no doxycycline)); -0.288 (active) (25 µM, library screen: screen2, EWS-FLI1 expression: low (doxycycline-induced shRNA knockdown)).
In the case of `CCC(C)[C@H]1O[C@]2(C=C[C@@H]1C)C[C@@H]1C[C@@H](C/C=C(\C)[C@@H](O[C@H]3C[C@H](OC)[C@@H](O[C@H]4C[C@H](OC)[C@@H](O)[C@H](C)O4)[C@H](C)O3)[C@@H](C)/C=C/C=C3\CO[C@@H]4[C@H](O)C(C)=C[C@@H](C(=O)O1)[C@]34O)O2.CO[C@H]1C[C@H](O[C@H]2[C@H](C)O[C@@H](O[C@@H]3/C(C)=C/C[C@@H]4C[C@@H](C[C@]5(C=C[C@H](C)[C@@H](C(C)C)O5)O4)OC(=O)[C@@H]4C=C(C)[C@@H](O)[C@H]5OC/C(=C\C=C\[C@@H]3C)[C@]54O)C[C@@H]2OC)O[C@@H](C)[C@@H]1O` (some centres undefined), the “cell viability (log2)” value is 0.0422 under setting [5], 0.0818 under setting [6], 0.0639 under setting [7] and 0.0892 under setting [8].
With `Cn1cc(C2=C(c3cn(C4CCN(Cc5ccccn5)CC4)c4ccccc34)C(=O)NC2=O)c2ccccc21`, the “cell viability (log2)” value was -0.105 under setting [9]; -0.0101 under setting [10]; -0.0168 under setting [11]; 0.054 under setting [12]; -0.0718 under setting [13]; 0.0485 under setting [14]. In addition, the “cell viability (log2)” value is -0.024 under setting [15]; -0.0681 under setting [16]; 0.0419 under setting [17]; 0.0589 under setting [18]; -0.03 under setting [19]; 0.0493 under setting [20].
